Bioassay records from PubChem BioAssay.
RecA splice inh: inhibitors of M. tuberculosis RecA intein splicing | cell-free RecA intein splicing, fluorescence | inhibition, % (test concentration not listed) | actives 0.75% (n = 290,000); in the data active = inhibition above about 30%;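 also: 0% = vehicle wells and 100% = reference inhibitor control wells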
Target sequence (P9WHJ3 whole entry, looked up, canonical isoform): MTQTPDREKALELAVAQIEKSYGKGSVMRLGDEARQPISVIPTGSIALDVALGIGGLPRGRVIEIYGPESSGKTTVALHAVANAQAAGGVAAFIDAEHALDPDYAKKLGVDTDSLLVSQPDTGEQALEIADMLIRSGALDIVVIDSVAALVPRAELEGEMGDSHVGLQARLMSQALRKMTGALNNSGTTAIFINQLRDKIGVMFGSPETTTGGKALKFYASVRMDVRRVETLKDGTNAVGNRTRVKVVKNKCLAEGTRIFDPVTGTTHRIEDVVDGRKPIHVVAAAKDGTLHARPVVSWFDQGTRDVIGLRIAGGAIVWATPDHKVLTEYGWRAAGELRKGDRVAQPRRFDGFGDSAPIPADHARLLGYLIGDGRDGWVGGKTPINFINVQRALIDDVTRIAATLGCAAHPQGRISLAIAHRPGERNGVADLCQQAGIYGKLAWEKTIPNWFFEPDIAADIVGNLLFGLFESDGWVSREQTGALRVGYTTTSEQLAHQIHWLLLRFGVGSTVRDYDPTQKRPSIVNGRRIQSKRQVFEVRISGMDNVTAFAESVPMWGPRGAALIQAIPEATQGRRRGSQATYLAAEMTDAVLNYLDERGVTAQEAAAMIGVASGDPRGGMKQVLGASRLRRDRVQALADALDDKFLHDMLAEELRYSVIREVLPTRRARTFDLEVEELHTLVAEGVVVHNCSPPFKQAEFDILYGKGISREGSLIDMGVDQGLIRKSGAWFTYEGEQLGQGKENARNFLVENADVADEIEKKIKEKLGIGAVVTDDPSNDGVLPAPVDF
TcdB GH inh: blocks C. difficile toxin B glycohydrolase activity. TcdB glycohydrolase enzymatic assay, plate reader. inhibition, % at 9.99 µM. actives 0.24% (n = 350,000); in the data active = inhibition above about 10%
FadD28 FP inh: M. tuberculosis FadD28 bisubstrate binding inhibition. FadD28 bisubstrate probe binding, fluorescence polarization. inhibition, % at 12.5 µM. actives 0.22% (n = 360,000); in the data active = inhibition above about 8.5%, passing the limit was not always enough
Rv3671c protease: Rv3671c (M. tuberculosis) protease inhibition. P9WHR9. inhibition, % at 5.96 µM. actives 0.048% (n = 320,000). AID 2606; in the data active = inhibition above about 38%;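 also: extracellular domain of Rv3671c used as enzyme; 0% = enzyme with DMSO and 100% = no enzyme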
UGM FP inh: Mtb UDP-galactopyranose mutase inhibition; inhibition, % at 10 µM; actives 0.06% (n = 320,000); purified UGM, fluorescence polarization probe displacement; in the data active = inhibition above about 10%, passing the limit was not always enough
BioA inh: inhibitors of Mycobacterium tuberculosis BioA enzyme; purified M. tuberculosis BioA enzyme, plate reader; actives 0.096% (n = 360,000); inhibition, % at 9.99 µM; in the data active = inhibition above about 40%
An asterisk follows results filed as active; · = no result shown. Only some compounds are listed: those with a hit (about 0.9% of all), similar ones and a draw of the others.

SMILES | RecA splice inh | TcdB GH inh | FadD28 FP inh | Rv3671c protease | UGM FP inh | BioA inh
COc1ccc(Cl)cc1NC(=O)CSc1nnc(-c2ccco2)o1 | 1 | 19* | -1 | -5 | 0 | 2
C=CCN=c1scc(C)n1/N=C/c1ccc(O)c(O)c1 | -6 | 15* | 2 | 6 | 0 | ·
O=C1COc2ccc(C(=O)COC(=O)CNS(=O)(=O)c3cccc(F)c3)cc2N1 | · | 12* | -3 | 9 | -1 | -1
CN(C)C(=O)C[C@H]1C=C[C@@H](NS(=O)(=O)c2ccccc2)[C@@H](CO)O1 | · | 0 | · | · | · | -2
CCNC(=O)[C@@H]1[C@@H](CO)[C@@H]2Cn3c(ccc(-c4ccc(F)cc4)c3=O)[C@@H]2N1C(=O)Cc1cccnc1 | · | -1 | · | · | · | 3
CCCNC(=O)C[C@H]1CC[C@@H]2[C@H](COC[C@@H](O)CN2C(=O)Nc2cccc(Cl)c2)O1 | · | 0 | · | · | · | 3
CCOC(=O)c1c(C)[nH]sc1=S | 0 | · | -1 | · | · | -4
N#CCC(=O)N/N=C/c1cn(Cc2ccccc2C#N)c2ccccc12 | · | -1 | -1 | -6 | -1 | -1
COc1ccc2c3c(n(C)c2c1)[C@@H](CO)N(C(=O)Nc1ccc(F)cc1)CC31CN(C(=O)CN2CCOCC2)C1 | · | 0 | · | · | · | ·
O=C(c1ccc2nc(Cc3cccc(Cl)c3)oc2c1)N1CCC(CO)CC1 | 2 | 0 | 0 | -9 | 0 | 4
CCCc1[nH]nc2c1C(c1ccncc1)C(C#N)=C(N)O2 (stereo not given) | 32* | · | -1 | -7 | 2 | 0
O=C(NCc1cccc(F)c1)c1cccc2c1C(=O)c1ccc(N3CCC(Cc4ccccc4)CC3)cc1S2(=O)=O | · | · | -3 | -25 | 22* | -1
CC[n+]1ccc(/C=C/c2ccc(N(C)C)cc2)c2ccccc21 | · | 15* | 1 | · | · | ·
CCCCn1c2nc3ccccc3nc2c2c(=N)oc(C)nc21 | · | 1 | -3 | · | · | -1
Cc1ccccc1OCCn1cc(C(=S)N2CCCC2)c2ccccc21 | · | · | -2 | -8 | 11* | -3
O=C(C[C@H]1CC[C@@H](NS(=O)(=O)c2ccccc2)[C@@H](CO)O1)NCCN1CCCCC1 | · | 0 | · | · | · | -3
CN1c2ccc(-c3cccc(F)c3)cc2[C@H]2[C@H](CCN2C(=O)c2cccc(F)c2)[C@@H]1CO | · | 1 | · | · | · | ·
O=C1CCn2c1c(O)c1ccccc1c2=O | · | -4 | -2 | · | · | ·
CC(=O)Oc1ccc2nc(/C=C/c3ccccc3)oc(=O)c2c1 | · | 12* | -1 | -2 | 1 | -4
C[C@H](CO)N1C[C@H](C)[C@H](CN(C)C(=O)Nc2cc(F)ccc2F)Oc2ncc(C#CCN(C)C)cc2C1=O | · | 0 | · | · | · | -2
CN1CCN(C(c2ccccn2)c2cc(Cl)c3cccnc3c2O)CC1 (stereo not given) | 5 | -10 | -4 | 8 | -1 | ·
COc1ccccc1NC(=O)N[C@H]1C=C[C@@H](CC(=O)N2CCC(Cc3ccccc3)CC2)O[C@H]1CO | · | 0 | · | · | · | 2
Cc1ccc(S(=O)(=O)/N=C2/NC(=O)/C(=C\c3ccco3)S2)cc1 | · | · | 12* | -2 | 1 | -2
O=C(Cc1cccs1)Nc1cc(SCCO)cc([N+](=O)[O-])c1 | -7 | · | -2 | 3 | 11* | ·
Cc1cc(Nc2ccc(F)cc2)c2ccccc2n1 | · | 0 | -1 | · | · | 8
SMILES | RecA splice inh | TcdB GH inh | FadD28 FP inh | Rv3671c protease | UGM FP inh | BioA inh
Cc1ccc(S(=O)(=O)N(C)C[C@@H]2Oc3c(NC(=O)c4cnccn4)cccc3C(=O)N([C@@H](C)CO)C[C@@H]2C)cc1 | · | 0 | · | · | · | -3
O=C(O)c1ccccc1NC(=O)N1C[C@H]2C[C@@H](C1)c1cccc(=O)n1C2 | 1 | 15* | -2 | 4 | 3 | 0
COc1cc(NC(=O)CSc2nc3[nH]ncc3c(=O)n2-c2ccccc2C)cc(OC)c1OC | 1 | 18* | -5 | -8 | 2 | ·
CC1CCCN(C(=S)Nc2ccc(Nc3ccccc3)cc2)C1 (stereo not given) | 1 | 1 | 3 | 24 | 0 | ·
O=C(C[C@H]1CC[C@@H]2[C@H](COC[C@H](O)CN2Cc2cc(F)ccc2F)O1)N[C@H]1CCN(Cc2ccccc2)C1 | · | -1 | · | · | · | -3
CC(C)c1ccc(/C=N/NC(=O)c2nnn(-c3nonc3N)c2CSC2=NCCS2)cc1 | 34* | · | -1 | -9 | 1 | ·
COc1ccc(C2NN=C(c3c[nH]c4ccccc34)C2O)cc1 (stereo not given) | -3 | -1 | -4 | -13 | -1 | -1
CCCc1[nH]nc2c1C(c1ccccc1OCC)C(C#N)=C(N)O2 (stereo not given) | 67* | · | -1 | -8 | 3 | -1
COc1ccc(-c2cnc3c(c2)C(=O)N([C@H](C)CO)C[C@@H](C)[C@@H](CN(C)C(=O)Cc2ccccn2)O3)cc1 | · | 0 | · | · | · | 3
Cc1cc(C)c(C#N)c(SCc2[nH]nc3c2C(c2ccc(F)cc2)C(C#N)=C(N)O3)n1 (stereo not given) | 32* | · | -13 | -4 | 1 | ·
Cc1ccc(S(=O)(=O)Nc2ccc3c(c2)C(=O)N([C@H](C)CO)C[C@H](C)[C@H](CN(C)Cc2ccncc2)OCCCC[C@H](C)O3)cc1 | · | 0 | · | · | · | 0
Cc1ccc(-n2nc(C)c3c2OC(N)=C(C#N)C3c2ccccc2F)cc1 (stereo not given) | 43* | · | 0 | -14 | 0 | -1
Cc1[nH]n(-c2ccccc2)c(=O)c1C(=O)c1ccccc1 | 3 | 1 | -2 | 3 | 1 | -1
O=c1c2ccc(Cl)cc2[nH]c(=S)n1-c1cccnc1 | 0 | 10* | -2 | -5 | 2 | ·
O=C(C[C@@H]1CC[C@@H](NC(=O)Nc2ccccc2F)[C@H](CO)O1)NCc1ccc(-c2ccccc2)cc1 | · | -1 | · | · | · | ·
O=C(O)c1cccc(N/N=C/c2cc(Br)cc(Br)c2O)c1 | -7 | · | 28* | 23 | 2 | 9
Clc1cccc(-c2ccc3ncnc(NCc4cccs4)c3c2)c1 | · | 11* | 0 | -75 | 3 | -10
COCc1[nH]nc2c1C(c1cc(OC)c(O)c(OC)c1)C(C#N)=C(N)O2 (stereo not given) | -4 | · | 0 | -2 | -3 | ·
CO[C@@H]1CN(C)C(=O)c2ccc(NC(=O)C3CC3)cc2OC[C@@H](C)N(CCC(F)(F)F)C[C@@H]1C | · | 0 | · | · | · | 13
